Measured values: PubChem BioAssay (Tox21)
Inconclusive results are not listed. Calls of active or inactive are those of the source. Unless noted, calls come from the whole dose curve; as a rule, active = well fitted curve in the direction sought with a large enough effect in the repeat runs; inconclusive = weak or mixed curves; inactive = no such curve, though single readings can be large; an effect the other way counts as inactive or inconclusive.

Columns and labels:
[1] = qHTS assay for small molecule agonists of the p53 signaling pathway (AID 651631; calls by dose curve; note: nearly all actives have a fitted effect of over 15% in size)
How it was run: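 Agonist mode screen using a stably integrated beta-lactamase gene under p53 response elements in HCT-116 cells. Compound exposure lasts 16 h at 37 °C; fluorescence intensity is measured following 2 h FRET substrate loading.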

[2] = qHTS assay for small molecules that induce genotoxicity in human embryonic kidney cells expressing luciferase-tagged ATAD5 (AID 651632); note: nearly all actives have a fitted effect of over 15% in size
How it was run: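 Concentration-response screen for ATAD5 upregulation in HEK293T luciferase reporter cells; 16 hr treatment at 37C, then luminescence after 30 min with Amplite at room temperature.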

[3] = qHTS assay for small molecule agonists of the p53 signaling pathway - cell viability (AID 651633; calls by dose curve;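 note: p53RE-bla HCT reporter cells with a stable beta-lactamase p53 reporter; series mostly up to about 83 µM; nearly all actives have a fitted effect of over 30% in size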)
How it was run: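 p53RE-bla cells were treated with compound for 16 hours at 37 C. Cytotoxicity was then measured as CellTiter-Glo luminescence after 30 min at room temperature.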

[4] = qHTS assay for small molecules that induce genotoxicity in human embryonic kidney cells expressing luciferase-tagged ATAD5 - cell viability (AID 651634; calls by dose curve; note: nearly all actives have a fitted effect of over 25% in size)
How it was run: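 15.5 hr compound or vehicle exposure of HEK293T cells expressing luciferase-tagged ATAD5 at 37C; live-cell protease activity is read by fluorescence after 30 min of CellTiter-Fluor.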

[5] = qHTS assay for small molecule disruptors of the mitochondrial membrane potential - cell viability (AID 720634; calls by dose curve;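 note: human HepG2 liver cancer cells; series mostly up to about 83 µM; nearly all actives have a fitted effect of over 20% in size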)
How it was run: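 In this qHTS format, HepG2 cells plated overnight were pinned with compound, incubated 1 hr, and assayed for ATP luminescence with CellTiter-Glo after m-MPI dye addition.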

[6] = qHTS assay to test for compound auto fluorescence at 590 nm (red) in HepG2 cells (AID 720674)
How it was run: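 HepG2 cells, 2,000 per well in MEM with 10% FBS, attached overnight at 37 C, then got 23 nL compound or DMSO. After 1 hr at 37 C, 5% CO2, red fluorescence was read at 540/590 nm against Rose Bengal sodium as reference.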

[7] = qHTS assay to test for compound auto fluorescence at 535 nm (green) in HepG2 cells (AID 720675)
[8] = qHTS assay to test for compound auto fluorescence at 460 nm (blue) in HEK293 cells (AID 720678)
How it was run: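 After cell attachment (4-5 hr, 37C), compounds were pinned onto HEK293 monolayers in 10% dialyzed FBS medium. The blue channel (405/460 nm) was read following overnight culture. Equivalency was calculated against triamterene.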

[9] = qHTS assay to test for compound auto fluorescence at 590 nm (red) in HEK293 cells (AID 720679)
How it was run: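 Plates of HEK293 cells (10% dialyzed FBS) are treated with 23 nL compound or DMSO vehicle after a 4-5 hr attachment period, incubated overnight at 37C, and read for red fluorescence at 540/590nm.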

[10] = qHTS assay to test for compound auto fluorescence at 535 nm (green) in HEK293 cells (AID 720680)
[11] = qHTS assay to test for compound auto fluorescence at 460 nm (blue) in HEK293 cell free culture (AID 720681)
How it was run: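 Compounds were added to cell-free DMEM with 10% FBS and fluorescence read directly. The blue channel used 405 nm excitation and 460 nm emission, with triamterene as the reference fluorophore.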

[12] = qHTS assay to test for compound auto fluorescence at 535 nm (green) in HEK293 cell free culture (AID 720682)
How it was run: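 No cells present: wells hold DMEM supplemented with 10% FBS, into which compound or vehicle is pinned. Green emission is then recorded (485 nm excitation, 535 nm emission) and scaled to fluorescein.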

[13] = qHTS assay to test for compound auto fluorescence at 590 nm (red) in HepG2 cell free culture (AID 720684)
How it was run: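 Auto fluorescence equivalency versus Rose Bengal sodium, red channel Ex/Em 540/590 nm; compounds in cell-free MEM/10% FBS; DMSO vehicle control.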

[14] = qHTS assay to test for compound auto fluorescence at 535 nm (green) in HepG2 cell free culture (AID 720686)
[15] = qHTS assay to test for compound auto fluorescence at 460 nm (blue) in HepG2 cells (AID 720687)
How it was run: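 HepG2 cells in MEM with 10% FBS, attached overnight at 37 C, were exposed to compound or DMSO for 1 hr at 37 C, 5% CO2. Blue fluorescence was read at 405/460 nm, with triamterene as reference fluorophore.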

[16] = molecular target: Glucocorticoid receptor (Homo sapiens) (UniProt P04150); experiment: qHTS assay to identify small molecule antagonists of the glucocorticoid receptor (GR) signaling pathway (AID 720692; active = well fitted inhibition curve with a large enough effect in the signal ratio in the repeat runs, not every such curve was filed as active; the % refers to the signal ratio)
Sequence of Glucocorticoid receptor (Homo sapiens) (P04150 whole entry, looked up): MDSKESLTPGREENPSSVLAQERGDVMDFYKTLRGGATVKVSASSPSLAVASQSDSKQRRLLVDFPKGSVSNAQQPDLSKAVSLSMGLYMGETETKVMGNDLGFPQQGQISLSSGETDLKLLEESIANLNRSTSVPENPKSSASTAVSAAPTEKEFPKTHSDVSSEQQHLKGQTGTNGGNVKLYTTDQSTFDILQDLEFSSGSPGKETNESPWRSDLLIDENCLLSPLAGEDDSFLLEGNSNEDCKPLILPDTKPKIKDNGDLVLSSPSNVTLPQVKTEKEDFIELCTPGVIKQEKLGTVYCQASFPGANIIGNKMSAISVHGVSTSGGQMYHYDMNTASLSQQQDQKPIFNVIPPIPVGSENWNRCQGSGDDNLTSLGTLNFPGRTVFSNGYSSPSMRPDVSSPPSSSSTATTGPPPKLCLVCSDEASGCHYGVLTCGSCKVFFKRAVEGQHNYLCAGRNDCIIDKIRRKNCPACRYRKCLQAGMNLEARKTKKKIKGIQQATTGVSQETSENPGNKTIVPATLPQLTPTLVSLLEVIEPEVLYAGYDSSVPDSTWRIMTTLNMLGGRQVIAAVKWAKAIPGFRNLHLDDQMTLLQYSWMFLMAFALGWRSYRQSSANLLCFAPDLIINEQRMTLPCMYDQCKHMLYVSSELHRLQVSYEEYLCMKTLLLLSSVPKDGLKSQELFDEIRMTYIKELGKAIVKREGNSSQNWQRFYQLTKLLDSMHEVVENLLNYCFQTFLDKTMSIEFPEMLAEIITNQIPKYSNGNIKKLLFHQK
How it was run: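 Tox21 10K library screened in concentration-response for blockade of dexamethasone (5 nM final)-induced GRE-bla reporter activity in HeLa cells; 18 h treatment, fluorescence read.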

[17] = qHTS assay to test for compound auto fluorescence at 590 nm (red) in HEK293 cell free culture (AID 720683)
How it was run: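 Cell-free wells of DMEM with 10% FBS received compound, and intrinsic fluorescence was read at excitation/emission 540/590 nm. Values expressed as equivalence to Rose Bengal sodium.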

[18] = qHTS assay to test for compound auto fluorescence at 460 nm (blue) in HepG2 cell free culture (AID 720685)
How it was run: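 Cell-free plates of MEM plus 10% FBS received 23 nL compound or DMSO vehicle; blue-channel (405/460 nm) intensity scored against triamterene as reference fluorophore.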

[19] = molecular target: Glucocorticoid receptor (Homo sapiens) (UniProt P04150); experiment: qHTS assay to identify small molecule agonists of the glucocorticoid receptor (GR) signaling pathway (AID 720691; active = well fitted activation curve with a large enough effect in the signal ratio in the repeat runs, not every such curve was filed as active; the % refers to the signal ratio)
How it was run: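 Measures GR pathway activation through a GRE-beta-lactamase reporter stably integrated in HeLa cells, with 18 h compound treatment at 37 C and fluorescence detection using a FRET substrate.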
% is set by controls: 0 for no effect and ±100 for the full control effect.

CCc1ncc(C)[nH]1
inactive: Potency [1] | Potency [2] | outcome [3] | outcome [4] | outcome [5] | outcome [6] | outcome [7] | outcome [8] | outcome [9] | outcome [10] | outcome [11] | outcome [12] | outcome [13] | outcome [14] | outcome [15] | outcome [16]

CN(C)CCc1c[nH]c2ccc(C[C@H]3COC(=O)N3)cc12
inactive: Potency [1] | Potency [2] | outcome [3] | outcome [4] | outcome [5] | outcome [6] | outcome [8] | outcome [9] | outcome [10] | outcome [11] | outcome [12] | outcome [17] | outcome [13] | outcome [18] | outcome [14] | outcome [15] | Potency [19] | outcome [16]

CCC(C)SSC(C)CC (stereo unspecified)
inactive: Potency [1] | Potency [2] | outcome [3] | outcome [4] | outcome [5] | outcome [6] | outcome [7] | outcome [8] | outcome [9] | outcome [10] | outcome [11] | outcome [12] | outcome [17] | outcome [13] | outcome [14] | outcome [15] | Potency [19] | outcome [16]

O=C(O)P(=O)(O)O
inactive: Potency [1] | Potency [2] | outcome [3] | outcome [4] | outcome [5] | outcome [6] | outcome [7] | outcome [8] | outcome [9] | outcome [11] | outcome [12] | outcome [17] | outcome [13] | outcome [18] | outcome [14] | outcome [15] | Potency [19]

Cc1ccc(S(=O)(=O)NC(=O)NN2CC3CCCC3C2)cc1 (stereo unspecified)
inactive: Potency [1] | Potency [2] | outcome [3] | outcome [4] | outcome [5] | fluorescence, relative to Rose Bengal [6] 0.0207% [at 18.6 µM] | fluorescence, % of fluorescein control [7] 0.0063% [at 18.6 µM] | fluorescence, % of triamterene [8] -0.0452% [at 18.6 µM] | fluorescence, % of fluorescent control [9] -0.0362% [at 18.6 µM] | fluorescence, % of fluorescent control [11] 0.0029% [at 18.6 µM] | activity change [12] -0.0097% [at 18.6 µM] | fluorescence, % of fluorescent control [17] 0.167% [at 18.6 µM] | fluorescence, % of Rose Bengal [13] 0.0439% [at 18.6 µM] | fluorescence, % of fluorescent control [18] -0.0187% [at 18.6 µM] | fluorescence, % of fluorescein control [14] -0.0072% [at 18.6 µM] | fluorescence, % of fluorescent control [15] -0.0447% [at 18.6 µM]

CCCCCCCCCCCCCCCC/C=C/C1CC(=O)OC1=O (stereo unspecified)
inactive: Potency [1] | Potency [2] | outcome [3] | outcome [4] | outcome [5] | outcome [6] | outcome [7] | outcome [8] | outcome [9] | outcome [10] | outcome [12] | outcome [17] | outcome [13] | outcome [18] | outcome [14] | outcome [15] | Potency [19]

CCCCCCCCCCCBr
inactive: Potency [1] | Potency [2] | outcome [3] | outcome [4] | outcome [5] | outcome [6] | outcome [7] | outcome [8] | outcome [9] | outcome [10] | outcome [11] | outcome [12] | outcome [17] | outcome [13] | outcome [15] | Potency [19] | outcome [16]

COC(C)(C)CC(C)=O
inactive: Potency [1] | Potency [2] | outcome [3] | outcome [4] | outcome [5] | outcome [6] | outcome [8] | outcome [9] | outcome [10] | outcome [11] | outcome [12] | outcome [17] | outcome [13] | outcome [18] | outcome [15]

CC1(C)CC(N)CC(C)(C)N1
inactive: Potency [1] | Potency [2] | outcome [3] | outcome [4] | outcome [5] | outcome [6] | outcome [7] | outcome [8] | outcome [9] | outcome [11] | outcome [12] | outcome [17] | outcome [13] | outcome [18] | outcome [14] | outcome [15]

CC(C)(C)C(=O)NCCCC(=O)O
inactive: Potency [1] | Potency [2] | outcome [3] | outcome [4] | outcome [5] | outcome [6] | outcome [7] | outcome [8] | outcome [9] | outcome [10] | outcome [11] | outcome [12] | outcome [17] | outcome [13] | outcome [18] | outcome [14] | outcome [15]

CC(C)(C)NCC(O)COc1cccc2c1CCC(=O)N2 (stereo unspecified)
inactive: Potency [1] | Potency [2] | outcome [3] | outcome [4] | outcome [5] | fluorescence, relative to Rose Bengal [6] -0.0368% [at 18.6 µM] | fluorescence, % of fluorescein control [7] -0.225% [at 18.6 µM] | fluorescence, % of triamterene [8] 0.0079% [at 18.6 µM] | fluorescence, % of fluorescent control [9] 0.0747% [at 18.6 µM] | fluorescence, % of fluorescein [10] 0.0295% [at 18.6 µM] | fluorescence, % of fluorescent control [11] 0.183% [at 18.6 µM] | activity change [12] -0.0136% [at 18.6 µM] | fluorescence, % of fluorescent control [17] -0.0457% [at 18.6 µM] | fluorescence, % of Rose Bengal [13] -0.307% [at 18.6 µM] | fluorescence, % of fluorescent control [18] -0.0069% [at 18.6 µM] | fluorescence, % of fluorescent control [15] 0.113% [at 18.6 µM] | Potency [19] | outcome [16]

CC12CCCC=C1C(=O)OC2=O (stereo unspecified)
inactive: Potency [1] | Potency [2] | outcome [3] | outcome [4] | outcome [5] | outcome [6] | outcome [8] | outcome [9] | outcome [10] | outcome [11] | outcome [12] | outcome [17] | outcome [13] | outcome [18] | outcome [14] | outcome [15]

O=S(=O)(O)c1ccc(Cl)cc1
inactive: Potency [1] | Potency [2] | outcome [3] | outcome [4] | outcome [5] | outcome [6] | outcome [7] | outcome [8] | outcome [9] | outcome [10] | outcome [11] | outcome [12] | outcome [17] | outcome [13] | outcome [15] | outcome [16]

CC(=O)OC1CCC(C(C)(C)C)CC1 (stereo unspecified)
inactive: Potency [1] | Potency [2] | outcome [3] | outcome [4] | outcome [5] | outcome [6] | outcome [8] | outcome [9] | outcome [10] | outcome [11] | outcome [12] | outcome [17] | outcome [13] | outcome [18] | outcome [15] | outcome [16]

CC(C)C[P+](C)(CC(C)C)CC(C)C
inactive: Potency [1] | Potency [2] | outcome [3] | outcome [4] | outcome [5] | outcome [6] | outcome [7] | outcome [8] | outcome [9] | outcome [10] | outcome [11] | outcome [12] | outcome [17] | outcome [13] | outcome [18] | outcome [14] | outcome [15] | Potency [19]
